Measurements: ChEMBL document CHEMBL1157539, “Thousands of chemical starting points for antimalarial lead identification” (Nature, 2010)
Several values for one entry are separate records, joined by “and”; a condition that tells them apart may be missing. Equal entries are not always repeated.

Tested on: Plasmodium falciparum
Assay: GSK_TCMDC: Inhibition of Plasmodium falciparum 3D7 in whole red blood cells, using parasite LDH activity as an index of growth. Test compounds present at 2uM
Type: functional

Row | SMILES | Inhibition
1 | O=C(NCc1ccccc1)c1nn(CCCN2CCC3(CC2)C(=O)NCN3c2ccccc2)cc1-c1ccc(Cl)c(Cl)c1 | 88%
2 | Br.CC(Cc1ccc(SC(C)(C)C)cc1)NCC(O)c1cccc(Cl)c1 (stereo not given) | 99%
3 | CC(Cc1ccc([N+](=O)[O-])cc1)NCC(O)c1cccc(C(F)(F)F)c1 (stereo not given) | 98%
4 | Cc1cccc(C(=O)Nc2ccnc(N(C)C3CCN(CC(C)C)CC3)c2)c1.O=C(O)C(F)(F)F | 95%
5 | CC(C)CNCc1cccc(-c2ccccc2CN(C(=O)Nc2ccccc2)C2CCN(Cc3ccccc3)CC2)c1.O=C(O)C(F)(F)F | 100%
6 | CC[C@H]1CN2CC[C@H]1C[C@H]2[C@H](O)c1cc(-c2ccc(F)cc2)nc2ccc(OC)cc12.Cl | 99%
7 | COc1ccc(O)c(CN2CCN(c3cc(C)ccc3C)CC2)c1 | 90%
8 | Cn1nc(-c2ccc(S(=O)(=O)NC3CCC(CN4CCC(c5c[nH]c6ccccc56)CC4)CC3)s2)cc1C(F)(F)F (stereo not given) | 96% and 98%
9 | N#Cc1c(Cl)cccc1Oc1ccc(S(=O)(=O)NC2CCC(CN3CCC(c4c[nH]c5ccccc45)CC3)CC2)cc1 (stereo not given) | 85% and 100%
10 | CN(C)CCCn1cc(C(=O)OC2CC3CCC(C2)N3C)c2cc(-c3ccccc3)ccc21.Cl (stereo not given) | 97%
11 | COc1ccc(C(=O)C2CC2CN2CC=C(c3c[nH]c4ccc(OC)nc34)CC2)cc1 (stereo not given) | 98%
12 | O=C(NC1CCC(CN2CCC(c3c[nH]c4ccccc34)CC2)CC1)c1cnn(-c2ccccc2)c1-c1ccccc1Cl (stereo not given) | 95%
13 | CC(C)c1ccc(C=CC(=O)NC2CCC(CN3CCC(c4c[nH]c5ccccc45)CC3)CC2)cc1 (stereo not given) | 100%
14 | CC(=O)Nc1ccc(CN2CCC(N(C)c3cc(NC(=O)c4cccs4)ccn3)CC2)cc1.O=C(O)C(F)(F)F | 100%
15 | O=C(O)C(F)(F)F.O=C(c1cccs1)N(Cc1cccc(-c2ccc(CNC3CCCC3)cc2)c1)C1CCN(Cc2ccccc2)CC1 | 90%
16 | COc1cc(/C=C/C(=O)NC2CCC(CN3CCC(c4c[nH]c5ccccc45)CC3)CC2)ccc1O (stereo not given) | 98% and 99%
17 | Cc1cc(N(C)C2CCN(C)CC2)nc(Nc2ccc(Cl)cc2)n1 | 98%
18 | CC(C)(C)c1ccc(Cn2nc(C(=O)N3CCN(C(=O)C4CCCO4)CC3)c3ccccc32)cc1 (stereo not given) | 90%

Row | SMILES | Inhibition
19 | COc1ccc(CC(C)NCC(O)c2cccc(Cl)c2)cc1C (stereo not given) | 89%
20 | O=C(Nc1ccc(Oc2ccccc2)cc1)NC1CCC(CN2CCC(c3c[nH]c4ccccc34)CC2)CC1 (stereo not given) | 100%
21 | COc1ccc(CC(C)NCC(O)c2ccc(Cl)c(Cl)c2)cc1 (stereo not given) | 98%
22 | CC[C@H]1CN2CC[C@@H]1C[C@H]2[C@H](O)c1cc(N2CCC(O)(c3ccc(Cl)cc3)CC2)nc2ccc(OC)cc12 | 100%
23 | CN(C)CCCOc1ccc(CN2CCC(c3c[nH]c4ccc(NCC5CCCCC5)cc34)CC2)cc1.O=C(O)C(F)(F)F | 99%
24 | O=C(c1cc(C(=O)NCc2ccc(Cl)cc2)c(=O)n(Cc2ccc(Cl)cc2)c1)c1cc(F)ccc1O | 93%
25 | O=c1c2ccccc2nc(/C=C/c2ccc([N+](=O)[O-])cc2)n1-c1ccccn1 | 98%
26 | Br.COC(=O)c1ccc(CC(C)NCC(O)c2cccc(SC(F)(F)F)c2)cc1 (stereo not given) | 96%
27 | O=C(/C=C/c1ccc(Cl)c(Cl)c1)NCC1CCC(CN2CCC(c3c[nH]c4ccccc34)CC2)CC1 (stereo not given) | 100%
28 | CC(C)CNCc1cccc(-c2cccc(CN(C(=O)Nc3ccccc3)C3CCN(Cc4ccccc4)CC3)c2)c1.O=C(O)C(F)(F)F | 100%
29 | COc1cc(C=CC(=O)N2CCC(CN3CCC(c4c[nH]c5ccccc45)CC3)CC2)cc(OC)c1 | 95%
30 | CC(=O)N(Cc1ccc(-c2ccc(CNCCc3ccccc3)cc2)cc1)C1CCN(Cc2ccccc2)CC1.O=C(O)C(F)(F)F | 95%
31 | O=c1n[n+](C2CCCCC2)[n-]o1 | 91%
32 | CN(c1cc(NC(=O)c2ccccc2)ccn1)C1CCN(Cc2cccc(F)c2)CC1.O=C(O)C(F)(F)F | 92%
33 | CCOc1ccc(Br)cc1/C=C/C(=O)Nc1ccc2c(c1)C1CCC2N1C.O=C(O)C(F)(F)F (stereo not given) | 89%
34 | Cc1cc(C(=O)NC2CCN(CC3(c4ccc(Cl)cc4)CCC3)CC2)on1 | 98%
35 | CNC(=O)c1ccc2[nH]cc(C3CCN(CC4CCC(NC(=O)/C=C/c5ccc(Cl)c(Cl)c5)CC4)CC3)c2c1 (stereo not given) | 100%
